Targets with a hit are over-represented here; the source holds about 7,900 in all. About 0.6% of all pairs of compound and target were hits. A number with no mark means an inactive call.

Chain of UniProt Q14498 (Q14498 whole entry, looked up): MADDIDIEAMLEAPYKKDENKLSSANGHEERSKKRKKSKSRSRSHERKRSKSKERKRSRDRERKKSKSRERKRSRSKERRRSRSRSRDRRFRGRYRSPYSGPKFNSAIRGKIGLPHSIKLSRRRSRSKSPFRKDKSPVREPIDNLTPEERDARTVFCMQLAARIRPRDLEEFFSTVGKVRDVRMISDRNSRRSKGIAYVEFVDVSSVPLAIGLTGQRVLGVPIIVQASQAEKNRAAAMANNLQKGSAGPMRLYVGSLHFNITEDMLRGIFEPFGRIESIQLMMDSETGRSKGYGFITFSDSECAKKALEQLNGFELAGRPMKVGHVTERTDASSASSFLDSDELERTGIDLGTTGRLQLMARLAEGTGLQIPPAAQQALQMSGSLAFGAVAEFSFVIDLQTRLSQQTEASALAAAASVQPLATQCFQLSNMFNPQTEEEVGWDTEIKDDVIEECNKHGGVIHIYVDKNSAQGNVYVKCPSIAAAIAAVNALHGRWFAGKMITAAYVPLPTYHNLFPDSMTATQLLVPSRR
Chain of UniProt Q7Z6E9 (Q7Z6E9 whole entry, looked up): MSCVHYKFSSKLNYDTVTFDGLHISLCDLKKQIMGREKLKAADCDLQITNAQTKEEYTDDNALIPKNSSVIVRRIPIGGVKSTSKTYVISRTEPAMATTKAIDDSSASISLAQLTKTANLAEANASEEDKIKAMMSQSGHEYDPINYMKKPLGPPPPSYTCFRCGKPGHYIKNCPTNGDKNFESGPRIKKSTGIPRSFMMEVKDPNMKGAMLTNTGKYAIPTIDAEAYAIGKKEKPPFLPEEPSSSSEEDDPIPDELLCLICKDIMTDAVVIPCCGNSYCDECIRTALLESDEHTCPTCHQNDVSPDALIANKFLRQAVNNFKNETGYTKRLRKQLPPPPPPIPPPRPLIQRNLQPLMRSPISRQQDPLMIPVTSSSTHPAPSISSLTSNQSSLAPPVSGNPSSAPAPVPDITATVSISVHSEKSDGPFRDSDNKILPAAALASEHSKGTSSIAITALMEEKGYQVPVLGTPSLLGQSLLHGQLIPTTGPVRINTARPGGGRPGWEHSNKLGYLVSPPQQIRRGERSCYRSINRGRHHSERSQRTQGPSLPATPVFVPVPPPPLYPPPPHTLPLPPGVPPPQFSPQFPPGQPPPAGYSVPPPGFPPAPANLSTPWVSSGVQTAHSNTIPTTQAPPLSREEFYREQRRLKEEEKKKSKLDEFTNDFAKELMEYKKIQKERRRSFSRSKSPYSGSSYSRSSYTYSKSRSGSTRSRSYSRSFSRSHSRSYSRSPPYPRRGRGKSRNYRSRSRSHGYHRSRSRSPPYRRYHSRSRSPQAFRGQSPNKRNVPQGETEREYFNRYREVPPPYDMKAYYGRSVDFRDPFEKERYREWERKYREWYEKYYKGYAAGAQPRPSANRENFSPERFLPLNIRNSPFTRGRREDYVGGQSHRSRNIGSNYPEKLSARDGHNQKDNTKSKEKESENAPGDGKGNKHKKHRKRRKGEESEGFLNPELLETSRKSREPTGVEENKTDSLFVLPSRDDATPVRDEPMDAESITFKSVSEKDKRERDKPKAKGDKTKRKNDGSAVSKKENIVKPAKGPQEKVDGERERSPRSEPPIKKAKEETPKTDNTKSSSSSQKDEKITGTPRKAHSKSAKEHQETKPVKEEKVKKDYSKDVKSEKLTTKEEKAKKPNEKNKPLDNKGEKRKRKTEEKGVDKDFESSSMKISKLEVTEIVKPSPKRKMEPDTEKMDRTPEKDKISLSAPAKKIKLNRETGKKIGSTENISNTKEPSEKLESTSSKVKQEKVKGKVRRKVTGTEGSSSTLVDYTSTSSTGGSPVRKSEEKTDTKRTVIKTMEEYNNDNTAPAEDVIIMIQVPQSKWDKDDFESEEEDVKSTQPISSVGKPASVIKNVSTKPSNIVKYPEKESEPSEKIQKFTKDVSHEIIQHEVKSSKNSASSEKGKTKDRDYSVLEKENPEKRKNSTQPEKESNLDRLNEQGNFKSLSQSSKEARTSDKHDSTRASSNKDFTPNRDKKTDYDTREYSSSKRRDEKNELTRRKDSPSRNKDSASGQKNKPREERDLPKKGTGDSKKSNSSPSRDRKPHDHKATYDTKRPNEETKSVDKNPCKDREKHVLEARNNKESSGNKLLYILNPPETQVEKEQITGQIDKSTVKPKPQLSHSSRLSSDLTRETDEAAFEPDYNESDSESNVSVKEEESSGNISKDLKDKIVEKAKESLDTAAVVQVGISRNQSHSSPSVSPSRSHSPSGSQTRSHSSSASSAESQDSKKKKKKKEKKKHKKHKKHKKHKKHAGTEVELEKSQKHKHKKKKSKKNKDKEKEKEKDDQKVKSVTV
Chain of UniProt Q8WXD2 (Q8WXD2 whole entry, looked up): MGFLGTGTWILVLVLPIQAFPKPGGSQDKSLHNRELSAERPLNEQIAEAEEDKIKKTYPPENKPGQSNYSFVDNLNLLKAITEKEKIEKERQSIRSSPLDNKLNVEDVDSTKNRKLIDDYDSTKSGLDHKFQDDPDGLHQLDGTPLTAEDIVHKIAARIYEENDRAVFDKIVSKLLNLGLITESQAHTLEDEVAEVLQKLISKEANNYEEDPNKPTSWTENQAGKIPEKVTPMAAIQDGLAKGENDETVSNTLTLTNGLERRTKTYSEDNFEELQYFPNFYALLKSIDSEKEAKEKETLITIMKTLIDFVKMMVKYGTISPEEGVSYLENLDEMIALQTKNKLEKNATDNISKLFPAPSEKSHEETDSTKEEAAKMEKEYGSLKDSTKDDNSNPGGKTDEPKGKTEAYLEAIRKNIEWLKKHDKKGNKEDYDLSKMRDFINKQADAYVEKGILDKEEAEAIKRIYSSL
Chain of UniProt P46063 (P46063 whole entry, looked up): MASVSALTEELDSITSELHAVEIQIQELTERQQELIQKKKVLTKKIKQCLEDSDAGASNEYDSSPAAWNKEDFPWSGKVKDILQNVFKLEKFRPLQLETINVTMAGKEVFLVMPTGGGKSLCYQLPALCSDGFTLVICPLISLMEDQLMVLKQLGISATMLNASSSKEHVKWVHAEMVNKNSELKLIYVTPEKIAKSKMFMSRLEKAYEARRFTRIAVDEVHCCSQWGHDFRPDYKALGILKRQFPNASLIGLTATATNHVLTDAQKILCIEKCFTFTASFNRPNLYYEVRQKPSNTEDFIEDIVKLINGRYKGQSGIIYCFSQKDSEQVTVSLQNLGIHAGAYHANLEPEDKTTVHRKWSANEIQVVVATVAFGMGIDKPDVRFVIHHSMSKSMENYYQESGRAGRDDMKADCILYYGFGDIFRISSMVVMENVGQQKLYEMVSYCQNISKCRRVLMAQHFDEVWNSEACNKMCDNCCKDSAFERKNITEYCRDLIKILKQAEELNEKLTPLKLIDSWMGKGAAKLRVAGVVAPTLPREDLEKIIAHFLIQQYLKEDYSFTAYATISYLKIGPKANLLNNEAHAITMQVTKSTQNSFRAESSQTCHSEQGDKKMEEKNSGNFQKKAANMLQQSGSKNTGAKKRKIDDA
Chain of UniProt O15127 (O15127 whole entry, looked up): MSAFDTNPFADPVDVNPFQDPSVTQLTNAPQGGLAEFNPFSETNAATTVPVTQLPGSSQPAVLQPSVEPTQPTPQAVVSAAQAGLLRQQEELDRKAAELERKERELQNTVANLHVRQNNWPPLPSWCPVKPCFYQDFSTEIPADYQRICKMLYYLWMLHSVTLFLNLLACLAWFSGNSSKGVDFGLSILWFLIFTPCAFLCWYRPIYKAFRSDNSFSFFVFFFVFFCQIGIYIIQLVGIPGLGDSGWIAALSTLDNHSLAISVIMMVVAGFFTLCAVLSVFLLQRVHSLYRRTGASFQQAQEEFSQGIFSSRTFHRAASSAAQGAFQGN
Chain of UniProt O94885 (O94885 whole entry, looked up): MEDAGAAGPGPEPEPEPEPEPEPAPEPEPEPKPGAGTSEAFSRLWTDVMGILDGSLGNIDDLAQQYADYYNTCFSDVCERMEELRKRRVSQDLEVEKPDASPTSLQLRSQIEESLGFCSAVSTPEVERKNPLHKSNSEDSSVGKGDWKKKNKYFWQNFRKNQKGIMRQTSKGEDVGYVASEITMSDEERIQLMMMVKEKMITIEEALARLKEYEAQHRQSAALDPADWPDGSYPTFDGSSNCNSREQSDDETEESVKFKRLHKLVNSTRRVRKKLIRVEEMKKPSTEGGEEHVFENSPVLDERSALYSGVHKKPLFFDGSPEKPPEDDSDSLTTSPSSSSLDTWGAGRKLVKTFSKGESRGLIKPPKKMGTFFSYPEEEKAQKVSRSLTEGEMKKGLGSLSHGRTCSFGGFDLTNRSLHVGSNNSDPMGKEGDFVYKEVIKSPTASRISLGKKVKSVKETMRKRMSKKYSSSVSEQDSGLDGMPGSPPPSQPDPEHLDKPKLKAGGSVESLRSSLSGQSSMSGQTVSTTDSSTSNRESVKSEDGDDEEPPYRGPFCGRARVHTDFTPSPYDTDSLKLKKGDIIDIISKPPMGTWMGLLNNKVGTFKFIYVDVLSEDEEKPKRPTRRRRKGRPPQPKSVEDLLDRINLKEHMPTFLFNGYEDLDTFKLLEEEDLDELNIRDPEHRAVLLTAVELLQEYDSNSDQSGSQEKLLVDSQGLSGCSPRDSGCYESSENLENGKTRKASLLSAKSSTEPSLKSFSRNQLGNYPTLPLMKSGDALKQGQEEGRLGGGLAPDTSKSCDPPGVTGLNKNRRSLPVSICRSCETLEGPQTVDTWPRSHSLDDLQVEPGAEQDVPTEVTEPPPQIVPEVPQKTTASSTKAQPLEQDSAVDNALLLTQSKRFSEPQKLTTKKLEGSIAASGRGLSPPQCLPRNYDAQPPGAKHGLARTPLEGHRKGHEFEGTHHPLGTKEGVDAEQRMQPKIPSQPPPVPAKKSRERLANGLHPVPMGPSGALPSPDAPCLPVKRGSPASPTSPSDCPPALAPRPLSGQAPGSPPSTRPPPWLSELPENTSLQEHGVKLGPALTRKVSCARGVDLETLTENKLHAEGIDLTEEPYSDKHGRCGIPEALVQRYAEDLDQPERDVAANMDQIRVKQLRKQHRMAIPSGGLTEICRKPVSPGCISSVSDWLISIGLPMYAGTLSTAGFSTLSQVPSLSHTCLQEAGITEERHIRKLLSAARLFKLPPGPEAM

Compound in the first test: CC[C@H](C)N1C=C(C2=C(C=C(C=C21)C3=CN=C(C=C3)N4CCNCC4)C(=O)NCC5=C(C=C(NC5=O)C)C)C
The test is described as follows: log2 fold change, soluble protein after heating vs DMSO (PISA); higher = thermal stabilisation; K562 cells, 10 uM, 30 min; active = over 0.2 and 3.5 SD of the protein, either way, in both replicates (recomputed). The method, boiled down:
(§1)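 Quantification of soluble protein used TMTpro 16plex LC-MS/MS, with channel sums equalised. Samples were the supernatant after 21,000xg for 90 min of pooled aliquots from K562 cells (2×10^6 cells/mL) treated with 10 μM compound for 30 min, heated for 3 min over 48°C-58°C, and extracted in PBS with 0.5% NP-40 at 4°C. Values, from duplicates, describe thermal stability against control samples on a log2 fold-change scale.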
For SCAMP2 (UniProt H3BUB6), the log2 fold change was -0.092.
Take SIK3 (UniProt H0Y4E8): the log2 fold change was -0.02.
Same read-out and setting: the figure for SCG3 (UniProt Q8WXD2) is -0.013.
For RCOR3 isoform 3 (UniProt Q9P2K3), the log2 fold change is -0.078.
Still for that read-out and setting: the figure for SAMD4B (UniProt Q5PRF9) is -0.047.
Same read-out and setting: the figure for SCAF8 isoform 2 (UniProt Q9UPN6) is 0.037.
Regarding RBM48 isoform 2 (UniProt Q5RL73), the log2 fold change was 0.002.
On the same count and under the same terms, the result for SASH1 (UniProt O94885) reads 0.044.
The same measure, in the same setting: the result for SCAMP2 (UniProt O15127) reads -0.01; that for RBBP6 (UniProt Q7Z6E9), 0.013.
For RPS6KA3 (UniProt P51812), the log2 fold change is 0.065.
Take RBM39 (UniProt Q14498): the log2 fold change is 0.038.
The same measure, in the same setting: the result for RALY (UniProt Q9UKM9) reads 0.136; that for ROCK1 (UniProt Q13464), 0.005.
On the same count and under the same terms, the figure for RECQL (UniProt P46063) is 0.002; for SH3GLB2 (UniProt Q9NR46) it is 0.072; for RAB9A (UniProt P51151) it is -0.001.
On the same count and under the same terms, the figure for SH2D1B (UniProt O14796) is 0.095; for SLBP (UniProt Q14493) it is 0.013.
With SERINC1 (UniProt Q9NRX5), the log2 fold change was -0.223.
Still for that read-out and setting: the figure for RAB3IL1 (UniProt E9PK89) is 0.25; for RAP2C (UniProt Q9Y3L5) it is 0.042.
Turning to RUFY3 isoform 3 (UniProt Q7L099), the log2 fold change was -0.071.
As to RETSAT (UniProt Q6NUM9), the log2 fold change is 0.024.
Same read-out and setting: the result for SEC31A (UniProt O94979) reads 0.021; that for RBIS (UniProt Q8N0T1), -0.012.
Turning to SLC12A9 (UniProt Q9BXP2), the log2 fold change is -0.016.
Consider RNF167 (UniProt Q9H6Y7), for which the log2 fold change was -0.043.
Same read-out and setting: the figure for RCOR1 (UniProt Q9UKL0) is 0.212; for SEC24A (UniProt O95486) it is 0.018.

Compound in the next test: CC[C@H](C)[C@@H](C(=O)N[C@@H]([C@@H](C)O)C(=O)N[C@@H](CC(C)C)C(=O)[C@]1(CO1)C)NC(=O)[C@H]([C@@H](C)CC)N(C)C(=O)C [epoxomicin]
Described as above. In outline:
as §1
As for SCAMP2 (UniProt H3BUB6), the log2 fold change is -0.157.
Same read-out and setting: the result for SCG3 (UniProt Q8WXD2) reads -0.119; that for SAMD4B (UniProt Q5PRF9), 0.02.
Take SCAF8 isoform 2 (UniProt Q9UPN6): the log2 fold change was 0.101.
As to RBM48 isoform 2 (UniProt Q5RL73), the log2 fold change was 0.003.
On the same count and under the same terms, the figure for SASH1 (UniProt O94885) is -0.075; for SCAMP2 (UniProt O15127) it is 0.001.
On to RBBP6 (UniProt Q7Z6E9), for which the log2 fold change was -0.001.
As to RAF1 isoform 2 (UniProt P04049), the log2 fold change was -0.003.
The same measure, in the same setting: the result for RPS6KA3 (UniProt P51812) reads 0.027.
Still for that read-out and setting: the result for RBM39 (UniProt Q14498) reads -0.027.
Consider RPAIN isoform 8 (UniProt Q86UA6), for which the log2 fold change was -0.118.
For the target RALY (UniProt Q9UKM9), the log2 fold change was -0.277.
Still for that read-out and setting: the figure for ROCK1 (UniProt Q13464) is -0.011; for RECQL (UniProt P46063) it is 0.
In the case of SH3GLB2 (UniProt Q9NR46), the log2 fold change is 0.041.
Still for that read-out and setting: the figure for RAB9A (UniProt P51151) is 0.064; for SH2D1B (UniProt O14796) it is 0.168.
Still for that read-out and setting: the result for SLBP (UniProt Q14493) reads 0.127; that for SERINC1 (UniProt Q9NRX5), -0.034.
Regarding RAB3IL1 (UniProt E9PK89), the log2 fold change is 0.109.
In the case of RAP2C (UniProt Q9Y3L5), the log2 fold change is 0.172.
As for SCO2 (UniProt O43819), the log2 fold change was -0.055.
The same measure, in the same setting: the figure for RETSAT (UniProt Q6NUM9) is -0.003; for SEC31A (UniProt O94979) it is 0.034.
Still for that read-out and setting: the figure for RBIS (UniProt Q8N0T1) is 0.204; for SLC12A9 (UniProt Q9BXP2) it is 0.059; for RNF167 (UniProt Q9H6Y7) it is 0.039.
Still for that read-out and setting: the result for RCOR1 (UniProt Q9UKL0) reads 0.002.
For SEC24A (UniProt O95486), the log2 fold change was 0.055.

Compound in the next test: CCn1c(C(=O)N(C2CC2)C2CC2)cc2c3c(ncn3C)c(Nc3cc(C)n(C)n3)nc21
The test is described as above. In outline:
as §1
In the case of SCAMP2 (UniProt H3BUB6), the log2 fold change was -0.058.
For SIK3 (UniProt H0Y4E8), the log2 fold change is -0.058.
As for SCG3 (UniProt Q8WXD2), the log2 fold change is 0.048.
The same measure, in the same setting: the figure for RCOR3 isoform 3 (UniProt Q9P2K3) is -0.074; for SAMD4B (UniProt Q5PRF9) it is -0.124; for SCAF8 isoform 2 (UniProt Q9UPN6) it is -0.003.
With RBM48 isoform 2 (UniProt Q5RL73), the log2 fold change is 0.13.
In the case of SASH1 (UniProt O94885), the log2 fold change is -0.012.
Same read-out and setting: the figure for SCAMP2 (UniProt O15127) is 0.065; for RBBP6 (UniProt Q7Z6E9) it is -0.023; for RAF1 isoform 2 (UniProt P04049) it is 0.034.
On to RPS6KA3 (UniProt P51812), for which the log2 fold change was 0.066.
For RBM39 (UniProt Q14498), the log2 fold change was -0.057.
RALY (UniProt Q9UKM9): the log2 fold change was 0.012.
Still for that read-out and setting: the figure for ROCK1 (UniProt Q13464) is 0.002; for RECQL (UniProt P46063) it is 0.009.
Take SH3GLB2 (UniProt Q9NR46): the log2 fold change is -0.058.
Same read-out and setting: the figure for RAB9A (UniProt P51151) is -0.003; for SH2D1B (UniProt O14796) it is 0.092; for SLBP (UniProt Q14493) it is -0.03.
Take SERINC1 (UniProt Q9NRX5): the log2 fold change was 0.019.
Still for that read-out and setting: the figure for RAB3IL1 (UniProt E9PK89) is -0.138.
On the same count and under the same terms, the result for RAP2C (UniProt Q9Y3L5) reads 0.054; that for SCO2 (UniProt O43819), 0.042.
In the case of RUFY3 isoform 3 (UniProt Q7L099), the log2 fold change was -0.046.
Same read-out and setting: the result for RETSAT (UniProt Q6NUM9) reads -0.083; that for SEC31A (UniProt O94979), -0.044; that for RBIS (UniProt Q8N0T1), 0.034.
In the case of SLC12A9 (UniProt Q9BXP2), the log2 fold change was 0.037.
With RNF167 (UniProt Q9H6Y7), the log2 fold change is 0.103.
Consider RCOR1 (UniProt Q9UKL0), for which the log2 fold change was -0.002.
As for SEC24A (UniProt O95486), the log2 fold change is -0.05.

The record behind these values is the supplement of paper PMC10849652.
